From PubChem BioAssay
Most compounds without a hit are left out; they make up all but 20% or so of the library.
Pf growth 48h: inhibits P. falciparum growth in the first generation, 48 h; P. falciparum luciferase growth in erythrocytes, 48 h; 310,000 tested, 5.9% active; Potency, µM (series often up to 28.7 µM), for inactives: top-dose activity change, negative = inhibition, hits mostly inhibitors; also: potency is read from the fitted curve at half-maximal effect; % is scaled to controls: 0 for no effect and ±100 for the full control effect
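Cell-based growth assay: transgenic P. falciparum expressing firefly luciferase, cultured in red cells within RPMI 1640 containing 0.5% w/v Albumax, 24 mM bicarbonate and gentamycin. A drop in luciferase activity indicates inhibition.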
CHX counter: counter-screen hit for Shiga toxin inhibitors, cycloheximide; cell reporter, cycloheximide protein synthesis inhibition counterscreen; max response, %; 300,000 tested, 12% active; AID 2314; in the data active = max response mostly above about 13%, no sharp cut-off; inactive = mostly below about 14%; also: read at 38.3 µM for the half of the compounds with a filed dose; 0% is about no effect
HCMV inh: human cytomegalovirus inhibition. 410,000 tested, 4.5% active. activity change, negative = inhibition, % at 57.5 µM. AID 1259415. HFF cells, HCMV-luciferase reporter, 72 h; hits give low values; in the data active = activity change below about -60%; inconclusive = no clear call, values can overlap the other calls; inactive = above about -39%; also: % is scaled to controls: 0 for no effect and ±100 for the full control effect
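Compounds were evaluated in HFFs infected with an HCMV luciferase reporter virus (MOI 1 PFU/cell). Luciferase in lysates collected 72 h post infection served as the replication measure.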
Shiga inhibitor: inhibitors of Shiga toxin in Vero cells. Vero cells, Shiga toxin protein synthesis inhibition reporter. inhibition, % at 38.7 µM. 290,000 tested, 9.2% active; in the data active = inhibition mostly above about 28%, no sharp cut-off; inactive = mostly below about 43%; also: 0% is about no effect
Pf growth 96h: inhibits malaria parasite growth, 96 h; 320,000 tested, 6.9% active; Potency, µM (series often up to 28.7 µM), without a hit: at the highest dose activity change, negative = inhibition, usual class: inhibitors; P. falciparum luciferase reporter growth, 96 h; also: potency is read from the fitted curve at half-maximal effect; % is scaled to controls: 0 for no effect and ±100 for the full control effect
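Two parasite generations (96 h, 37 C, 5% CO2) of compound exposure in infected erythrocytes (0.05% parasitemia, 2% hematocrit). Luciferase-reporter P. falciparum; decreased luminescence indicates inhibited growth, aimed at apicoplast-acting delayed death.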
The depositor's hits bear a star; i = inactive; ? = inconclusive; nt = no result given; + = active, no number; [ ] = another dose, or the depositor's remark. Unless noted, calls follow the shape of the dose curve; as a rule, active = well fitted inhibition curve with a large enough effect; inconclusive = small, poorly fitted or top-dose-only effect, or another doubt; inactive = no such curve, though single readings can be large or run the other way.

SMILES	Pf growth 48h	CHX counter	HCMV inh	Shiga inhibitor	Pf growth 96h
CC(=O)Oc1ccccc1Cn1c(C)c(C(=O)NCc2ccc(Cl)c(Cl)c2)sc1=O	nt	nt	-3	nt	nt
Cc1ccc2cc(CN(Cc3ccco3)C(=S)NCC3CCCO3)c(=O)[nH]c2c1 (stereo not drawn)	-4%	1	nt	-5	3.7µM*
O=C(NCC1CC1)c1ccc(Nc2nc3ccc(Br)cc3[nH]2)cc1	?	-2	-22	-38	12µM*
O=C(O)c1cc(NS(=O)(=O)c2cccc3nsnc23)cc(C(=O)O)c1	-4%[0.00184 µM]	-1	-37	-2	7.4µM*
CC1CCCCN1C(=O)Cn1cc(C=C2C(=O)N(C)C(=O)N(C)C2=O)c2ccccc21 (stereo not drawn)	-6%	1	-63*	-13	-13%
O=C1c2ccccc2C(=O)C1(c1ccccc1)N1CCN(c2cccc(Cl)c2)CC1	nt	nt	-22	nt	nt
Cn1nc(C(=O)NCC(=O)Nc2ccc(F)c(F)c2F)c2ccccc2c1=O	?	nt	0	nt	-24%
Cc1ccccc1NS(=O)(=O)c1cc2c3c(c1)CC(=O)N3CCC2	13µM*	-3	-8	-8	9%
COc1ccc(Nc2nc(N3CCCCC3)c3ccccc3n2)cc1	7.4µM*	10	-64*	37	4.7µM*
CCN1C[C@@]2(COC)CCC(OC)[C@]34C5C[C@]6(O)[C@@H](OC)C[C@](OC(C)=O)(C([C@H](OC)C23)[C@H]14)C5[C@H]6OC(=O)c1ccc(OC)cc1 (stereo partly drawn)	nt	21*	nt	23*	nt
CN(C(=O)CSc1nnnn1-c1ccc(O)cc1)C1CCS(=O)(=O)C1 (stereo not drawn)	-27%	-2	-22	-4	22%
CCOC(=O)c1cc(CC)sc1NC(=O)CSc1nc2ccccc2c(=O)n1Cc1ccco1	22%	45	-15	15	45%
O=C(CCl)NN1C(=O)NC(c2ccccc2)(c2ccccc2)C1=O	?	-5	-88*	19	?
Cc1ccc(C)c(NC(=S)NC23CN4CN(CN(C4)C2)C3)c1	-7%	-5	17	-11	-28%
COc1ccc(CNC(=O)C2CC(c3cc(C(F)(F)F)cc(C(F)(F)F)c3)=NO2)cc1 (stereo not drawn)	38%	-3	4	-5	36%
CS(=O)(=O)N(CC(=O)N1CCN(c2ccccc2F)CC1)c1cc(C(F)(F)F)ccc1Cl	nt	1	nt	-20	10µM*
CC(=O)Cc1nsc(NC(=O)c2ccccc2)n1	38%	11	-64*	69	-11%
Cc1ccc(C)c(CN2CCC(CNC(=O)CCc3nnc4ccc(N5CCC(C)CC5)nn34)CC2)c1	?	-3	?	-2	?
COc1ccc(S(=O)(=O)CC2(O)CCN(C(=O)C(C)(C)C)CC2)cc1	257%	-7	-24	-2	37%
Cc1cccc(Cn2c(=O)n(CC3CCC(C(=O)N4CCC(C)CC4)CC3)c(=O)c3sccc32)c1 (stereo not drawn)	nt	nt	-3	nt	nt
O=C(NC1CCNCC1)C1CC1	18%	-1	12	12	46%
COc1ccc(CC(=O)NCC2CCCN(Cc3ccccc3Cl)C2)cc1 (stereo not drawn)	-17%	-3	-38	-8	184%
CCN=C1SC(CC(=O)NC(C)c2ccccc2)C(=O)N1CC (stereo not drawn)	6%	-3	0	-4	24%
CCn1cc(C(=O)NCc2ccccc2)c(=O)c2cc(F)c(N3CCN(C(=O)c4ccco4)CC3)cc21	nt	-5	-82*	-8	1.7µM*
Cc1cc(Cl)ccc1N(CC(=O)NCc1ccc2c(c1)OCO2)S(C)(=O)=O	5%	-3	-10	-3	47%
SMILES	Pf growth 48h	CHX counter	HCMV inh	Shiga inhibitor	Pf growth 96h
COc1ccccc1-c1c(C(F)(F)F)oc2cc(OCC(=O)Nc3ccccc3C(F)(F)F)ccc2c1=O	?	-3	-7	-6	5.2µM*
COc1ccc2nc(C(C)O)[nH]c2c1 (stereo not drawn)	13%	11	22	14	32%
CCCc1cc(=O)oc2cc(OCC(=O)Nc3cc(C)on3)ccc12	67%	1	-6	-1	?
O=C(CCc1nc(-c2ccccc2F)no1)Nc1cccc(C(F)(F)F)c1	nt	nt	-33	nt	nt
N#Cc1ccccc1NC(=O)C1CCCO1 (stereo not drawn)	nt	nt	-11	nt	nt
C[C@@H]1CN([C@H](C)CO)C(=O)CCCn2cc(nn2)CO[C@H]1CN(C)S(=O)(=O)c1ccc(C#N)cc1	nt	nt	19	nt	nt
COC(=O)c1c(-c2cccs2)csc1NC(=O)COc1c(C)ccc(C)c1C	nt	nt	-9	nt	nt
COc1ccc(-c2nnc(SCC(=O)NC3CCCC3)nc2-c2ccc(OC)c(OC)c2)cc1OC	nt	nt	10	nt	nt
CC(C)(C)n1nc(-c2ccc(F)cc2)c2c(N)ncnc21	12µM*	-4	?	-9	15µM*
Cc1ccc(NC(=S)NC(=O)C2CCC2)cc1C	-2%	53*	2	101*	-8%
CC(=O)c1cccc(NS(=O)(=O)c2ccc(NC(=O)N3CCCCC3)cc2)c1	4%	-2	-71*	17	10µM*
CCOC(=O)C1(Cc2cccc(Cl)c2)CCCN(C(=O)CCSC)C1 (stereo not drawn)	-10%	22*	1	29	378%
CC(=O)c1cc(-c2ccccc2)n(CC(=O)Nc2ccc(C)cc2C)c1C	nt	nt	+	nt	nt
CCOc1ccc(C(=O)Nc2nnc(C3=COCCO3)o2)cc1	-22%	8.4*	-19	19	-28%
O=C(CSc1nnc(NC(=O)c2ccco2)s1)NCc1ccc2c(c1)OCO2	17%	-3	-24	-3	26%
COc1cc(S(=O)(=O)N(Cc2ccccc2)CC2CCCO2)ccc1-n1cnnn1 (stereo not drawn)	-9%	-1	-7	-12	-2%
COc1ccc(-n2c(Cc3cccn3C)nnc2SCC(=O)Nc2cccc(OC)c2)cc1	?	-1	10	-12	17%
O=C(OCc1ccc(Cl)c(Cl)c1)c1ccc[nH]1	87%	23*	-6	111*	102%
O=C(NCc1nc2ccccc2[nH]1)c1c(F)cccc1F	nt	nt	-1	nt	nt
COc1cccc(CNC(=O)CN2C(=O)CSc3c2c(C)nn3-c2ccccc2)c1	nt	nt	-4	nt	nt
CCNc1c(NS(=O)(=O)c2ccc([N+](=O)[O-])cc2)c(=O)oc2ccccc12	10%	-4	?	2	18%
CC(C)CC(=O)N1CCC(O)(CS(=O)(=O)c2ccc(Cl)c(Cl)c2)CC1	?	-2	-37	-5	6%
Cc1cc(O)c(C(=O)/C=C/c2ccccc2Br)c(=O)o1	?	20*	-87*	nt	-16%
Cc1c(NS(=O)(=O)c2ccc3c(c2)NC(=O)CC(=O)N3)cccc1[N+](=O)[O-]	12%	-10	0	-5	15µM*
COc1cccc(OCc2cc(C(=O)NC(C)c3cnn(C)c3C)no2)c1 (stereo not drawn)	4%	27*	-22	59*	?
SMILES	Pf growth 48h	CHX counter	HCMV inh	Shiga inhibitor	Pf growth 96h
O=[N+]([O-])c1ccccc1CNc1ccc(NCc2ccccc2[N+](=O)[O-])cc1	nt	nt	-74*	nt	nt
Cc1c(C(=O)Oc2cccc3cccnc23)cccc1[N+](=O)[O-]	?	41*	?	171*	?
CC1(C)C(C=C(Cl)Cl)C1C(=O)Nc1ccc(S(=O)(=O)Nc2ncccn2)cc1 (stereo not drawn)	14%	-2	-1	3	?
O=C(NCc1ccccc1)C1c2ccccc2Oc2ccccc21	-1%	3	-10	11	5%
COc1ccc(C(C#N)=Cc2ccccc2OC)cc1	nt	nt	-88*	nt	nt
O=C(/C=C/c1ccc(OC(F)F)cc1)OCC(=O)N1CCN(C(=O)c2ccco2)CC1	4%	-1	-21	-11	17%
